The text below walks through data of PubChem BioAssay (NCATS).

Each structure is given as a SMILES string. Records with an inconclusive call do not appear. A number with no mark means an inactive call. Activity calls are given as the source filed them. Calls follow the shape of the dose curve; as a rule, active = well fitted cell-killing curve with a large enough effect; inconclusive = small, poorly fitted or top-dose-only effect, or effect the other way; inactive = no such curve, though single readings can be large or run the other way.
Potency is read from the fitted curve at half-maximal effect.

This assay in a line: Quantitative High-Throughput drug screen in 47 multiple myeloma cell lines against the NCATS MIPE library collection: Delta47_JCRB cell viability assay (AID 1918925; also: nearly all actives have a fitted effect of over 45% in size). Conditions: Delta47 myeloma viability, CellTiter-Glo ATP, 48 h; series mostly up to 45.8 µM; viability (% of DMSO): at the top concentration. The text has this:
PI: Beverly A. Mock Ph.D.
Laboratory of Cancer Biology and Genetics,
Center for Cancer Research, National Cancer Institute,
National Institute of Health, Bethesda, Maryland
Drug resistance and disease progression are common in multiple myeloma (MM) patients, underscoring the need for new therapeutic combinations. […] We hypothesized that effective combinations would reduce MYC expression and enhance p16 activity. […] These preclinical data identify potentially useful drug combinations for evaluation in drug-resistant MM and reveal potential mechanisms of combined drug sensitivity.
Described herein is the primary MIPE qHTS used to cherrypick compounds. Validated compounds were then further tested for potential synergistic activiy.
[1] Peat TJ, Gaikwad SM, Dubois W, Gyabaah-Kessie N, Zhang S, Gorjifard S, Phyo Z, Andres M, Hughitt VK, Simpson RM, Miller MA, Girvin AT, Taylor A, Williams D, D'Antonio N, Zhang Y, Rajagopalan A, Flietner E, Wilson K, Zhang X, Shinn P, Klumpp-Thomas C, McKnight C, Itkin Z, Chen L, Kazandijian D, Zhang J, Michalowski AM, Simmons JK, Keats J, Thomas CJ, Mock BA. Drug combinations identified by high-throughput screening promote cell cycle transition and upregulate Smad pathways in myeloma. Cancer Lett. 2023 Aug 1;568:216284. doi: 10.1016/j.canlet.2023.216284. Epub 2023 Jun 24. PMID: 37356470; PMCID: PMC10408729.
SEQUENCE No. (e.g., 1, 2, 3, etc.); […] (e.g., Cells, Incubation, Reagent, etc.); VALUE and DESCRIPTION.
1; Cells; 5 uL; white, solid bottom 1536-well Greiner assay plate.
2; Compounds; 23 nL; Kalypsis pin tool (Wako USA) equipped with a 1536-well pin head to transfer to the assay plates.
3; Incubation; 48 hours; 37C incubation.
4; Reagent;5uL; CellTiter Glo (Promega).
5; Detector; 425V; Luminescence; Viewlux PerkinElmer.
NOTES (numbers refer to Sequence numbers above)
1. The cell-based screening methods employed in this study were like those previously published. Briefly, the corresponding myeloma cell lines were screened in 1,536-well plates with 500 cells, 5-uL per well for inhibition of cell viability (assessed by measuring ATP levels with CellTiterGlo).
2. NCATS MIPE 4.0 library of approved and investigational drugs were added using the Kalypsis pin tool. Wells treated with DMSO only for 100% viability and media only wells for 0% viability were used as controls.
3. The assay plates were covered and incubated for 48 hours in a 37C, 5% CO2 incubator with controlled humidity.
4. After 48 hours, CellTilter-GloTM luminescent substrate mix (Promega) reagent was added to the assay plate and plates we incubated for 5 min at room temperature.
5. Signal was measured as median relative luminescence units on a ViewLux (PerkinElmer) multiplate reader.
[1] Heske CM, Davis MI, Baumgart JT, Wilson K, Gormally MV, Chen L, Zhang X, Ceribelli M, Duveau DY, Guha R, Ferrer M, Arnaldez FI, Ji J, Tran HL, Zhang Y, Mendoza A, Helman LJ, Thomas CJ. Matrix Screen Identifies Synergistic Combination of PARP Inhibitors and Nicotinamide Phosphoribosyltransferase (NAMPT) Inhibitors in Ewing Sarcoma. Clin Cancer Res. 2017 Dec 1;23(23):7301-7311. doi: 10.1158/1078-0432.CCR-17-1121. Epub 2017 Sep 12. PMID: 28899971; PMCID: PMC6636827.
For `COc1ccc(C(CN(C)C)C2(O)CCCCC2)cc1` (stereo not drawn), the “viability (% of DMSO)” value was 96.6%. As to `C=C(C)[C@H]1Cc2c(ccc3c2O[C@@H]2COc4cc(OC)c(OC)cc4[C@@H]2C3=O)O1`, the Potency was 118 nM (active). With `Cc1sc2c(c1C)C(c1ccc(Cl)cc1)=N[C@@H](CC(=O)OC(C)(C)C)c1nnc(C)n1-2`, the Potency was 743 nM (active). Turning to `CNCC(O)c1ccc(O)cc1` (stereo not drawn), the “viability (% of DMSO)” value was 88.4%. Consider `Fc1ccc(C(OCCN2CCN(CCCc3ccccc3)CC2)c2ccc(F)cc2)cc1`, for which the Potency was 8330 nM (active).

In the case of `Cn1cc(C2=C(c3cn(C4CCN(Cc5ccccn5)CC4)c4ccccc34)C(=O)NC2=O)c2ccccc21`, the Potency was 5900 nM (active).

Turning to `CNC(=O)c1ccc(N2C(=S)N(c3ccc(C#N)c(C(F)(F)F)c3)C(=O)C23CCC3)cc1F`, the Potency is 4180 nM (active). The same measure, in the same setting: in the case of `O=C(O)C(=O)c1cn(Cc2ccccc2)c2ccc(-c3ccc(OC(F)(F)F)cc3)cc12` it was 20900 nM (active); in that of `COC[C@H]1OC(=O)c2coc3c2[C@@]1(C)C1=C(C3=O)C2CCC(=O)[C@@]2(C)C[C@H]1OC(C)=O` (stereo partly drawn), 46.9 nM (active).

With `N[C@@H](Cc1ccc(N(CCCl)CCCl)cc1)C(=O)O`, the Potency was 13200 nM (active). For the compound `C#CCN(C)[C@H](C)Cc1ccccc1`, the “viability (% of DMSO)” value is 84%.

For the compound `CN(C)CCc1ccc(O)cc1`, the “viability (% of DMSO)” value is 93.5%. Consider `CNC(=O)N1N=C(c2ccc(N)cc2)c2cc3c(cc2CC1C)OCO3` (stereo not drawn), for which the Potency was 1480 nM (active). As to `CN(C)[C@@H]1C(=O)C(C(N)=O)=C(O)[C@@]2(O)C(=O)C3=C(O)c4c(O)cccc4[C@@](C)(O)[C@H]3C[C@@H]12`, the “viability (% of DMSO)” value is 123%.

With `C[C@@H]1[C@@H](CC(C[C@H]2O[C@@H]3O[C@]4(C)CC[C@@H]5[C@H](C)CC[C@@H]([C@H]2C)[C@@]35OO4)C[S+](=O)([O-])c2ccc(COC(=O)N(C)C)cc2)O[C@@H]2O[C@]3(C)CC[C@H]4[C@H](C)CC[C@@H]1[C@@]24OO3` (stereo partly drawn), the Potency is 235 nM (active). As for `C[C@@H]1O[C@@H](O[C@H]2C[C@@H](O)[C@]3(CO)[C@H]4[C@H](O)C[C@]5(C)[C@@H](C6=CC(=O)OC6)CC[C@]5(O)[C@@H]4CC[C@]3(O)C2)[C@H](O)[C@H](O)[C@H]1O`, the Potency was 29.6 nM (active). As to `COc1ccc(C(=O)c2c(C)n(CCN3CCOCC3)c3ccccc23)cc1`, the “viability (% of DMSO)” value was 146%. As for `COC[C@@H](NC(C)=O)C(=O)NCc1ccccc1`, the “viability (% of DMSO)” value was 117%.

In the case of `C[C@@H]1[C@@H](C(=O)C[C@H]2O[C@@H]3O[C@]4(C)CC[C@@H]5[C@H](C)CC[C@@H]([C@H]2C)[C@@]35OO4)O[C@@H]2O[C@]3(C)CC[C@H]4[C@H](C)CC[C@@H]1[C@@]24OO3`, the Potency was 235 nM (active). For the compound `CCCC(C)(COC(N)=O)COC(=O)NC(C)C` (stereo not drawn), the “viability (% of DMSO)” value is 104%. In the case of `Cc1cccc(C)c1NC(=O)CN1CCCC1=O`, the “viability (% of DMSO)” value is 111%. Take `Cn1c(CCCC(=O)O)nc2cc(N(CCCl)CCCl)ccc21`: the Potency is 1180 nM (active). Same read-out and setting: in the case of `CC(O)(CS(=O)(=O)c1ccc(F)cc1)C(=O)Nc1ccc(C#N)c(C(F)(F)F)c1` (stereo not drawn) it was 296 nM (active).
